Measured values published in ChEMBL document CHEMBL1961873, “Compounds: GSK PKIS; Assays: Nanosyn kinase panel” (2012).

Experiments:
[1] = biological target: Sphingosine kinase 1 (Homo sapiens) (UniProt Q9NYA1); settings: at 1 µM;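 also: mean SPHK1 inhibition value reported from the GSK PKIS kinase panel screen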
[2] = biological target: T1, Sphingosine kinase 2 (Homo sapiens) (UniProt Q9NRA0); settings: at 0.1 µM
T1 sequence (whole entry): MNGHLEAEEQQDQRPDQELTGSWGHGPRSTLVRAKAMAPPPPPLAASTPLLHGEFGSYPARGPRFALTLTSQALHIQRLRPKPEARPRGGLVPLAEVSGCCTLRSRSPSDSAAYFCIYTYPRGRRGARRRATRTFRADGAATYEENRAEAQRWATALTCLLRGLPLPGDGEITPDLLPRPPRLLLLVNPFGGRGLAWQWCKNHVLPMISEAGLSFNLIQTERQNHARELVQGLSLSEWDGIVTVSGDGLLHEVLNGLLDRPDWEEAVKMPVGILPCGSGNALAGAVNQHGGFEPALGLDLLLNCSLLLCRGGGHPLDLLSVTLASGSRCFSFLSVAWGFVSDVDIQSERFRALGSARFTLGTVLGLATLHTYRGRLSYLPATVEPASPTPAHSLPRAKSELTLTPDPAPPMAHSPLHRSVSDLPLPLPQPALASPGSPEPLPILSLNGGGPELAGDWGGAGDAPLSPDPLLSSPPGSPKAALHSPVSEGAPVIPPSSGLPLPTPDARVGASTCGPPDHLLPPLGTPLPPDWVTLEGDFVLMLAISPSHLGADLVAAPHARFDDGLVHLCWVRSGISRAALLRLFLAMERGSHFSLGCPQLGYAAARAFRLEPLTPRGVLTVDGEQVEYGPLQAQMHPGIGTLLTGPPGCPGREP

[3] = biological target: T1, Sphingosine kinase 2 (Homo sapiens); settings: at 1 µM
[4] = biological target: Casein kinase II subunit alpha (Homo sapiens) (UniProt P68400); settings: at 0.1 µM
[5] = biological target: Casein kinase II subunit alpha (Homo sapiens) (UniProt P68400); settings: at 1 µM
[6] = biological target: T2, Inhibitor of nuclear factor kappa-B kinase subunit alpha (Homo sapiens) (UniProt O15111); settings: at 0.1 µM
T2 sequence (whole entry): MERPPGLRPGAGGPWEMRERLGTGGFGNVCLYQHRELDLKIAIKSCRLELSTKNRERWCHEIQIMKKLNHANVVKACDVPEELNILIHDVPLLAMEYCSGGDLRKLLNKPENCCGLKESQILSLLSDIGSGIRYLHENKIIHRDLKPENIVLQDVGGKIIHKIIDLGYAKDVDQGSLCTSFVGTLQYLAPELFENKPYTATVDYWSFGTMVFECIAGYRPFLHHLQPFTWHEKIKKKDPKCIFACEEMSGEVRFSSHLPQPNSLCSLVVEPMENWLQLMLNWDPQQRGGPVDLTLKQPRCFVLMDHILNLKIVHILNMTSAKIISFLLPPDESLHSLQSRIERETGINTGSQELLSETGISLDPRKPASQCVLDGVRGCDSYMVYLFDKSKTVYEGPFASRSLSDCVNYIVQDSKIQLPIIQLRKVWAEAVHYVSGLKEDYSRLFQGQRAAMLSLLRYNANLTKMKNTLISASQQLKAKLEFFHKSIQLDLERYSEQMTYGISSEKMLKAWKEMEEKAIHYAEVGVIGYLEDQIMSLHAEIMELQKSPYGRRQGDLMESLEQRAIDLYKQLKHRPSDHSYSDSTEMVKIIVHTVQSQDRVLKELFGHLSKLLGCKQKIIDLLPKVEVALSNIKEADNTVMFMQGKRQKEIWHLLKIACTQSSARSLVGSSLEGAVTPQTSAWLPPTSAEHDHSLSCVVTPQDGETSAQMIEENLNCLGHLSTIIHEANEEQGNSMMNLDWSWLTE

[7] = biological target: T2, Inhibitor of nuclear factor kappa-B kinase subunit alpha (Homo sapiens); settings: at 1 µM
[8] = biological target: T3, Inhibitor of nuclear factor kappa-B kinase subunit beta (Homo sapiens) (UniProt O14920); settings: at 0.1 µM
T3 sequence (whole entry): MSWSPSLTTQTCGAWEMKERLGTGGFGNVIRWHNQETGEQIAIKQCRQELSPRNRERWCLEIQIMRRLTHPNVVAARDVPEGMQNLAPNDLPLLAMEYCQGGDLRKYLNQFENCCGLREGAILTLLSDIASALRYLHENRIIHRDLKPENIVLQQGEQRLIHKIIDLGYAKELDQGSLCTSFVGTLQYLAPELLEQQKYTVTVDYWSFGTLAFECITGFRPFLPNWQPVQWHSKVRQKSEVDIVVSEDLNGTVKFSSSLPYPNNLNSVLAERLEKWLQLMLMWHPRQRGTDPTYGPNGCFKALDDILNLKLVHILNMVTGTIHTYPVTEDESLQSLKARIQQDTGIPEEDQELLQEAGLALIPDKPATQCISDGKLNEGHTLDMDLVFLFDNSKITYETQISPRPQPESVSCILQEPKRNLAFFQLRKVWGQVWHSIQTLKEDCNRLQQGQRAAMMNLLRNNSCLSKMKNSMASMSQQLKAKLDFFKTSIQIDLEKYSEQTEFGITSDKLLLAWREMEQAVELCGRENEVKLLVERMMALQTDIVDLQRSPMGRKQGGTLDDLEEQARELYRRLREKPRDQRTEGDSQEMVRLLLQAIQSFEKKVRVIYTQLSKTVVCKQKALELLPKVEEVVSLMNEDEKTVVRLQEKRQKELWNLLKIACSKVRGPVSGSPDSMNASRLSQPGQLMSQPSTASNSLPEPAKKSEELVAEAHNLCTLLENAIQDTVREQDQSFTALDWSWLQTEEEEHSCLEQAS

[9] = biological target: T3, Inhibitor of nuclear factor kappa-B kinase subunit beta (Homo sapiens); settings: at 1 µM
[10] = biological target: T4, Inhibitor of nuclear factor kappa-B kinase subunit epsilon (Homo sapiens) (UniProt Q14164); settings: at 0.1 µM
T4 sequence (whole entry): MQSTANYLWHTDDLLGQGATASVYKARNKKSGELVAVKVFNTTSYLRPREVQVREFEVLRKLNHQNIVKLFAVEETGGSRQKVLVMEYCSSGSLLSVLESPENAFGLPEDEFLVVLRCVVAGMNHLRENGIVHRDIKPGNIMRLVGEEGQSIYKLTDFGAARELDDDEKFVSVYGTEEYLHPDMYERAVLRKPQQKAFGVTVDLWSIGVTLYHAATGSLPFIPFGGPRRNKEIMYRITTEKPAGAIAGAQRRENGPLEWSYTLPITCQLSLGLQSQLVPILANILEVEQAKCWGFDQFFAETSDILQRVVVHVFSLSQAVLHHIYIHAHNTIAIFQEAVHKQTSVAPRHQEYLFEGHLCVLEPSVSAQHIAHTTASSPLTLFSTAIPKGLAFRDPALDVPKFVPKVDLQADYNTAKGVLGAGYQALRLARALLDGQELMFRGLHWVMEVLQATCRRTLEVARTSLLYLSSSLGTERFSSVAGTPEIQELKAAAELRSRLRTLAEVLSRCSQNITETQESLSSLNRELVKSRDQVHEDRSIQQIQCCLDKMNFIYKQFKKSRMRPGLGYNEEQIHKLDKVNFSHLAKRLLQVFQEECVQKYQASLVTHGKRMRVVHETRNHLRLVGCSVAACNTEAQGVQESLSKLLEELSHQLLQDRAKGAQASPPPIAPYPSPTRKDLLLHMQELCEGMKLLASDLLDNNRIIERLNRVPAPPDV

[11] = biological target: T4, Inhibitor of nuclear factor kappa-B kinase subunit epsilon (Homo sapiens); settings: at 1 µM
[12] = biological target: T5, Serine/threonine-protein kinase Nek1 (Homo sapiens) (UniProt Q96PY6); settings: at 0.1 µM
T5 sequence (whole entry): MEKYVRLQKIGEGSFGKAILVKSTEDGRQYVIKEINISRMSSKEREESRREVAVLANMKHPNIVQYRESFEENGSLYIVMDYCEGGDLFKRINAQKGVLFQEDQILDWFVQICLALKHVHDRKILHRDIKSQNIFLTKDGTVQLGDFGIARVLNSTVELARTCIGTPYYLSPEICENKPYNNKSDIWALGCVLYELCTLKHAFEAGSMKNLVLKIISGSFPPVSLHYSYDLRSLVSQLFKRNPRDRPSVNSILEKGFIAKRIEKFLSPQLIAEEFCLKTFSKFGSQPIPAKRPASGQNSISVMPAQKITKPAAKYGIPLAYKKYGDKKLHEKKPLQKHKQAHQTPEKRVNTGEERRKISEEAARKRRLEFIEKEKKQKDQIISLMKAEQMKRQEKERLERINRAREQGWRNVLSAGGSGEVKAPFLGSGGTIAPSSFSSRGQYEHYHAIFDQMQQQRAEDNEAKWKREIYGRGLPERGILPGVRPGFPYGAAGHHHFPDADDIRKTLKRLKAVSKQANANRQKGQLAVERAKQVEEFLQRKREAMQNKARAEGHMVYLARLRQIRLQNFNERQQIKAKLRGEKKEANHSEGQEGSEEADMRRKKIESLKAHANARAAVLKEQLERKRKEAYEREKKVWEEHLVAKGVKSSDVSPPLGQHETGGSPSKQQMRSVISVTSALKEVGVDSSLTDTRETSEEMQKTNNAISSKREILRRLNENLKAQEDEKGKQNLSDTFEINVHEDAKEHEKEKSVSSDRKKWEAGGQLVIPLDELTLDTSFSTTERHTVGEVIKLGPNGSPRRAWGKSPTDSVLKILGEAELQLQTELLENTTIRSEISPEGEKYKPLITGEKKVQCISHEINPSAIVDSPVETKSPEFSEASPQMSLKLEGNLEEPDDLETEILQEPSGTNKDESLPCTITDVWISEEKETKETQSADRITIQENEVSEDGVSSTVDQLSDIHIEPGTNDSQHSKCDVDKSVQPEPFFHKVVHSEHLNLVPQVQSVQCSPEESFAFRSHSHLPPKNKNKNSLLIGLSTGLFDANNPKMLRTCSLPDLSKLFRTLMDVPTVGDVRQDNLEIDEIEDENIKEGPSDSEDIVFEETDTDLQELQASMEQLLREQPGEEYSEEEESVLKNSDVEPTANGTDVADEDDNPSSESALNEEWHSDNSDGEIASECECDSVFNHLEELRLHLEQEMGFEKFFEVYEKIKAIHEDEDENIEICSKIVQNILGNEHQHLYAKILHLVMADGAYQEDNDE

[13] = biological target: T5, Serine/threonine-protein kinase Nek1 (Homo sapiens); settings: at 1 µM
[14] = biological target: T6, Serine/threonine-protein kinase Nek2 (Homo sapiens) (UniProt P51955); settings: at 0.1 µM
T6 sequence (whole entry): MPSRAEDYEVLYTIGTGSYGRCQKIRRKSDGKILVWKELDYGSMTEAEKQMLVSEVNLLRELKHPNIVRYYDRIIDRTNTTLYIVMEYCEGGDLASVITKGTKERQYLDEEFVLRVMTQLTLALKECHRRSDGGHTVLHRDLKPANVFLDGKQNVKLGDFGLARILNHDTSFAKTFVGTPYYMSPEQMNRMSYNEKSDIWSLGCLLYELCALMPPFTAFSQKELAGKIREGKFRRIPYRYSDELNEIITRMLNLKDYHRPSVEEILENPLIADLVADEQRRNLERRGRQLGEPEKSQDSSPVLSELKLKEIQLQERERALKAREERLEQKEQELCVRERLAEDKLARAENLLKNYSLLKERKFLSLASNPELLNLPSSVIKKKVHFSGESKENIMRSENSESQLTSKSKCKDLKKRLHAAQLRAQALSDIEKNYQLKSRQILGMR

[15] = biological target: T6, Serine/threonine-protein kinase Nek2 (Homo sapiens); settings: at 1 µM
[16] = biological target: Serine/threonine-protein kinase Nek6 (Homo sapiens) (UniProt Q9HC98); settings: at 0.1 µM
[17] = biological target: Serine/threonine-protein kinase Nek6 (Homo sapiens) (UniProt Q9HC98); settings: at 1 µM
[18] = biological target: Serine/threonine-protein kinase Nek7 (Homo sapiens) (UniProt Q8TDX7); settings: at 0.1 µM
[19] = biological target: Serine/threonine-protein kinase Nek7 (Homo sapiens) (UniProt Q8TDX7); settings: at 1 µM
[20] = biological target: T7, Serine/threonine-protein kinase Nek9 (Homo sapiens) (UniProt Q8TD19); settings: at 0.1 µM;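 also: reported value is the mean percent inhibition of NEK9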
T7 sequence (whole entry): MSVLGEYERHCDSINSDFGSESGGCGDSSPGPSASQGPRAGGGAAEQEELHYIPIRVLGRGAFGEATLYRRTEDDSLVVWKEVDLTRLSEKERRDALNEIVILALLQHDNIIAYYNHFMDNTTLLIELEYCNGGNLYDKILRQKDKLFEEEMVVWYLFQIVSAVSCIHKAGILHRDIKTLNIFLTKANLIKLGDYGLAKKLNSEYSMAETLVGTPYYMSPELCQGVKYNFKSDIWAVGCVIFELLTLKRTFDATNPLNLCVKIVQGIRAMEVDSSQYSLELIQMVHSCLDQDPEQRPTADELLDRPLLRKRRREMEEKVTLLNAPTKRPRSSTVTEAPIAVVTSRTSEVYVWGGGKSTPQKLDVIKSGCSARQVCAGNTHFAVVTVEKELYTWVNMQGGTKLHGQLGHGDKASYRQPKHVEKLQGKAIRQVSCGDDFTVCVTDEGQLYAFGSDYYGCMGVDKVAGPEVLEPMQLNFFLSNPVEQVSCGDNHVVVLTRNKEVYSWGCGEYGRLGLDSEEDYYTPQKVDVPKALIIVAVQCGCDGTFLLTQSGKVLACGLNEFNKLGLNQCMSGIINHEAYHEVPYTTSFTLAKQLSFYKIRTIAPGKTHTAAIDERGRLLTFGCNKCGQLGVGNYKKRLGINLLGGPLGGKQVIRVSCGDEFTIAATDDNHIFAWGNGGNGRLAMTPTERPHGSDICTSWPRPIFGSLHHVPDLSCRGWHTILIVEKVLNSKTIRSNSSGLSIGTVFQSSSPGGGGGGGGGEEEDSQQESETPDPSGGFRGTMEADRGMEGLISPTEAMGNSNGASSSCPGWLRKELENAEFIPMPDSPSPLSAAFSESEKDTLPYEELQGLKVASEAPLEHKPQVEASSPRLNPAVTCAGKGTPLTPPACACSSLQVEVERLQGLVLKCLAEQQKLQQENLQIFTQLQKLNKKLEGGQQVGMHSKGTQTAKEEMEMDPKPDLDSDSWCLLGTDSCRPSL

Chain of Serine/threonine-protein kinase Nek6 (Homo sapiens) (Q9HC98 whole entry): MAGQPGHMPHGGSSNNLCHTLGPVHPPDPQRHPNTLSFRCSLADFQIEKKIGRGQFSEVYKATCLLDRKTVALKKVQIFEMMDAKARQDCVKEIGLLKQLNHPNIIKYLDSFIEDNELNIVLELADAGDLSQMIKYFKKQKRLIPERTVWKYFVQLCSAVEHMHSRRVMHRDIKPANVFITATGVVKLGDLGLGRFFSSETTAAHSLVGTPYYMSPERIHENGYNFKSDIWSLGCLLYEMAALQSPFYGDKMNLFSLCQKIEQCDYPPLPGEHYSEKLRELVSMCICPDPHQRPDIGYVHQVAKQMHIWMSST
Chain of Casein kinase II subunit alpha (Homo sapiens) (P68400 whole entry, looked up): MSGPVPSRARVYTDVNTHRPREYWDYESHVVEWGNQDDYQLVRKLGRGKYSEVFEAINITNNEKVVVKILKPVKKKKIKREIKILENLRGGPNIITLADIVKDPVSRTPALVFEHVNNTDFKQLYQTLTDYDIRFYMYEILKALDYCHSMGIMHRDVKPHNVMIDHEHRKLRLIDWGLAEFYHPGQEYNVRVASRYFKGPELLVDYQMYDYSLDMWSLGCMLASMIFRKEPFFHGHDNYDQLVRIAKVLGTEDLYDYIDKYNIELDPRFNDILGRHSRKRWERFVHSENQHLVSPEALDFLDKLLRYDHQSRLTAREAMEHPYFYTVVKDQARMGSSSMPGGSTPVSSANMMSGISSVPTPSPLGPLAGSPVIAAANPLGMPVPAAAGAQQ
Chain of Serine/threonine-protein kinase Nek7 (Homo sapiens) (Q8TDX7 whole entry, looked up): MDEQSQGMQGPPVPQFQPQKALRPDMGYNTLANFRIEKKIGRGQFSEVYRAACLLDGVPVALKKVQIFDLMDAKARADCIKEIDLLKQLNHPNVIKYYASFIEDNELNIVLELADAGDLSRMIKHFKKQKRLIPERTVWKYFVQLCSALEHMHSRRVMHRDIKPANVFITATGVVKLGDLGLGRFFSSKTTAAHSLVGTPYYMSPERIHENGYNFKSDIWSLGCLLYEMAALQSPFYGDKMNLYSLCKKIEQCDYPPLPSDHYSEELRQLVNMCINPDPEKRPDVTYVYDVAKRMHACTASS
Chain of Sphingosine kinase 1 (Homo sapiens) (Q9NYA1 whole entry): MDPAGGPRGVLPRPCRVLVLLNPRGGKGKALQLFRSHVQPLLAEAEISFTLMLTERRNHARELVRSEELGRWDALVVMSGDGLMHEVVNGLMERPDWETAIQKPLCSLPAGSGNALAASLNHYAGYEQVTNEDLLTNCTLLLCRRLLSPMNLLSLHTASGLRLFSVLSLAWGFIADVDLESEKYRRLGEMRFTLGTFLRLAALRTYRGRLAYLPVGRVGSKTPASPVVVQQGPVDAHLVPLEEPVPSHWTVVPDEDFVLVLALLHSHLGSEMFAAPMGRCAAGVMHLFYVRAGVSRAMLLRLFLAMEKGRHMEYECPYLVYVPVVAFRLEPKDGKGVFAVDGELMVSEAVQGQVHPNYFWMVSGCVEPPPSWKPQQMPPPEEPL

Structure (SMILES) | inhibition [1] | inhibition [2] | inhibition [3] | inhibition [4] | inhibition [5] | inhibition [6] | inhibition [7] | inhibition [8] | inhibition [9] | inhibition [10] | inhibition [11] | inhibition [12] | inhibition [13] | inhibition [14] | inhibition [15] | inhibition [16] | inhibition [17] | inhibition [18] | inhibition [19] | inhibition [20]
O=C1Nc2ccccc2/C1=C1\CCc2cc(O)ccc21 | -8.14% | -0.36% | -2.47% | 3.18% | 9.1% | 13% | 5.45% | 5.41% | 5.64% | 6.27% | 20.3% | 3.11% | 4.37% | 7.09% | 5.47% | 1.9% | 1.99% | 5.62% | 4.31% | 8.42%
CS(=O)(=O)CCNCc1ccoc1-c1ccc2ncnc(Nc3ccc(OCc4ccccc4)cc3)c2c1 | 5.32% | 1.37% | 1.07% | 2.14% | 1.94% | 1.95% | 8.23% | -1.24% | 0.42% | -0.44% | 0.42% | 0.71% | 2.1% | 1.71% | 0.9% | 1.71% | 0.7% | 0.9% | 1.09% | -0.36%
